Shown are actives, neighbours in structure and some others; about 2.6% of the full set was active somewhere.
Mcl1 Noxa PPI = Mcl-1/Noxa binding inhibitors, primary screen, biochemical, TR-FRET, 1536-well. inhibition, % at 21.7 µM. AID 1022, 2008. TR-FRET Mcl-1/Noxa peptide binding, 2 h. Induced myeloid leukemia cell differentiation protein Mcl-1 (Homo sapiens), Q07820. 220,000 compounds, 1.5% hits;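 active means compounds that cut the protein-peptide binding signal by more than 50% relative to plate controls in a single-dose test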;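 further: His-tagged Mcl-1 with rhodamine Noxa BH3 peptide and terbium anti-His antibody; 0% = Mcl-1 plus Noxa peptide wells and 100% = peptide-only wells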
Target sequence (Q07820 whole entry, looked up): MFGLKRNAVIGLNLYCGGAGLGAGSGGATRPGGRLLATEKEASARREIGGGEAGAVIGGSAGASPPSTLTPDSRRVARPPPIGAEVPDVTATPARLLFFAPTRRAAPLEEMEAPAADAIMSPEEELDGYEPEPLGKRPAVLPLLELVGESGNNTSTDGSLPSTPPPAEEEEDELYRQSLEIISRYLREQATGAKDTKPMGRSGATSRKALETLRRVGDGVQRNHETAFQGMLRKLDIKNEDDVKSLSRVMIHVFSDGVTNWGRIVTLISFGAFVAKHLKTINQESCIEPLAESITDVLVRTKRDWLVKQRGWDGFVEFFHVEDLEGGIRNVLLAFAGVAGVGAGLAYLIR
Mcl-1 Bim block = inhibitors of Bim peptide binding to Mcl-1, primary screen, biochemical, bead-based flow cytometry, multiplex; Induced myeloid leukemia cell differentiation protein Mcl-1 (Homo sapiens), Q07820; Bim peptide-Mcl-1 binding; inhibition, % at 10 µM; 190,000 compounds, 0.1% hits; in the data active means inhibition above about 40%;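 further: 0% = no compound tracer wells and 100% = peptide blocker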
eIF4E 4G PPI = eIF4E–eIF4G protein interaction inhibitors, primary screen, biochemical, uHTS, TR-FRET, eIF4GI fragment | inhibition, % at 21.7 µM | 220,000 compounds, 0.37% hits | TR-FRET eIF4E-eIF4GI(517-606) binding, 2 h | Eukaryotic translation initiation factor 4E (Mus musculus) + Eukaryotic translation …;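 active means inhibition above about 30%, limit read from the data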;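 further: 0% = full FRET control wells and 100% = background wells lacking eIF4GI fragment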
14-3-3 Bad inh = inhibitors of 14-3-3 zeta/Bad binding, primary screen, biochemical, TR-FRET, bovine 14-3-3 zeta | 14-3-3 protein zeta/delta (Bos taurus), P63103 | TR-FRET 14-3-3zeta/Dy647-pBad peptide displacement, 1 h | inhibition, % at 21.7 µM | 220,000 compounds, 0.71% hits;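 active means inhibition above about 70%, limit read from the data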;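 further: 0% = full 14-3-3 plus peptide FRET controls and 100% = background without 14-3-3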
Target sequence (P63103 whole entry, looked up): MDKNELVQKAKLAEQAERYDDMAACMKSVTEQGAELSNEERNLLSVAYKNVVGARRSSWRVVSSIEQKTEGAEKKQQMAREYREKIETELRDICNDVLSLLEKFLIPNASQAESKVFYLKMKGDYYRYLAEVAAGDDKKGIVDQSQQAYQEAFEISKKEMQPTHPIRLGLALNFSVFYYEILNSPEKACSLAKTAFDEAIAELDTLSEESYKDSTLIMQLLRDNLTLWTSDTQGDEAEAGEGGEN
MCL1-BIM inh = inhibitors of MCL1 binding to BIM-BH3, primary screen, biochemical, fluorescence polarization; Induced myeloid leukemia cell differentiation protein Mcl-1 (Homo sapiens), Q07820; GST-MCL1 / FITC-Bim-BH3 fluorescence polarization; inhibition, % at 10.9 µM; 320,000 compounds, 0.68% hits; AID 2057, 2009;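 active means inhibition above the mean inhibition of all tested compounds plus 3 SD, set per campaign, cut at about 40% in these data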;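 further: 0% = DMSO wells and 100% = unlabeled Bim-BH3 peptide control; higher means more loss of mP so more displacement of Bim peptide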
Mcl1-Bid inh = Mcl-1/Bid binding inhibitors, primary screen, biochemical, TR-FRET, 1536-well; Induced myeloid leukemia cell differentiation protein Mcl-1 (Homo sapiens), Q07820; inhibition, % at 21.7 µM; 220,000 compounds, 0.97% hits; TR-FRET Mcl-1/Bid-Dy647 peptide binding;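 active means compounds that cut the binding signal by more than half at the single screening dose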;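 further: His-tagged Mcl-1 with europium anti-His antibody binding Bid BH3 peptide; 0% = Mcl-1 plus peptide wells and 100% = peptide-only wells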
Active calls of the source: *; / = not tested or not shown.

SMILES | Mcl1 Noxa PPI | Mcl-1 Bim block | eIF4E 4G PPI | 14-3-3 Bad inh | MCL1-BIM inh | Mcl1-Bid inh
O=c1[nH]c(CSc2ncnc3sc(-c4ccccc4)cc23)nc2ccccc12 | 19.2 | / | 10.2 | 49.6 | -6.9 | 60.6*
Nc1nnc(SCC(=O)N2CCN(c3ccccc3)CC2)n1-c1ccccc1 | 40.6 | 0.0 | -4.7 | 52.0 | 1.9 | 97.3*
C=CCn1c(-c2ccccc2)n[nH]c1=S | 2.1 | 24.0 | -4.8 | 9.9 | -11.0 | -29.1
O=C(O)c1ccn(Cn2cnc3ccccc32)n1 | 22.1 | 0.0 | -4.6 | 75.8* | 12.2 | 2.7
CCOCCn1c(CN2CCN(C)CC2)nc2c1c(=O)n(C)c(=O)n2C | 1.7 | / | 89.6* | -3.5 | 4.4 | -92.0
C#CCOCCOCCOCCNc1nc(N2CCN(C(=O)Cn3cc(CCCN=C(N)N)nn3)CC2)nc(N2CCN(C(=O)[C@H](CCCCN)n3cc(CC(C)O)nn3)CC2)n1 (some centres not stated) | / | / | / | / | -4.9 | /
COc1cc(/C=C(/C#N)c2nc3ccccc3[nH]2)ccc1OCC(=O)Nc1ccccc1C | -11.9 | -3.0 | / | / | 9.4 | 67.4*
O=C(O)/C=C/C(=O)Nc1ccc(OC(F)F)cc1 | 8.1 | 0.0 | -1.2 | -0.1 | -2.1 | -5.1
O=C1NN(c2ccccc2)C(=O)/C1=C/c1ccc(-c2ccc(C(=O)O)cc2)o1 | / | / | / | / | 29.1 | /
CCN1CCN(c2ccc(S(=O)(=O)N3CCOCC3)cc2NC(=O)C(C)Oc2ccc(Cl)cc2)CC1 (configuration not stated) | / | / | / | / | -15.4 | /
O=C(Nc1ccc2c(c1)OCO2)c1cc2ncc(Br)cn2n1 | 57.5* | 3.0 | / | / | / | -57.9
CC(C)c1ccc(NC2=NCC(=O)N2Cc2cccs2)cc1 | 20.3 | 0.0 | -3.8 | 9.4 | 2.7 | -0.7
O=C(Cc1ccccc1F)NNC(=O)c1ccncc1 | / | / | / | / | 8.8 | /
Cc1ncc(CN2CCCC(C(=O)Nc3ccc(-c4cccc(F)c4)cc3)C2)n1C (configuration not stated) | / | / | / | / | 0.6 | /
CC(C)c1nc2sc3c(=O)[nH]c(=S)[nH]c3c2c2c1CCCC2 | 57.2* | / | 0.8 | 0.2 | 7.1 | -172.1
CC(C)c1nc2sc3c(=O)[nH]c(=S)[nH]c3c2c2c1CCC2 | 80.9* | 0.0 | 1.7 | 7.0 | / | 10.5
CCOC(=O)c1c(-c2ccccc2)c(C(C)=O)c(=O)n(C)c1C | 9.7 | 0.0 | 0.7 | -1.2 | 2.9 | -18.7
COc1ccc(N)c2c1C(=O)c1ccccc1C2=O | 31.6 | 11.0 | 2.1 | -44.1 | 23.2 | -91.8
Cc1ccc2nc3sc(C(=O)Nc4c(C)[nH]c(=O)[nH]c4=O)c(N)c3cc2c1 | 56.4* | -1.0 | 0.5 | -6.0 | 9.5 | -37.4
CC1(C)Oc2ccc3ccc(=O)oc3c2C[C@H]1O | -7.9 | / | 3.8 | 1.2 | 3.5 | 83.1*
Cc1sc(NC(=S)NC(=O)C(C)(C)C)c(C(N)=O)c1C | 12.0 | -3.0 | -14.3 | 3.0 | 15.6 | -44.1
CC1=Nc2ccccc2/C1=C\c1nc(-c2ccccc2)oc1O | 10.7 | 0.0 | 1.6 | -5.1 | -18.8 | -23.3
CC(=O)c1ccc2c(c1)C1C=CCC1C(c1ccncc1)N2 (configuration not stated) | 51.0* | 6.0 | -9.2 | -6.2 | 16.6 | -37.2
O=C(NCCO)Nc1ccc2nsnc2c1 | -12.5 | 4.0 | 2.3 | 1.1 | 1.8 | 4.9
C(#CCN1CCOCC1)COCCOC(c1ccccc1)c1ccccc1 | -5.7 | 1.0 | -4.1 | -17.6 | 1.2 | 0.8
SMILES | Mcl1 Noxa PPI | Mcl-1 Bim block | eIF4E 4G PPI | 14-3-3 Bad inh | MCL1-BIM inh | Mcl1-Bid inh
Cc1cc(O)c(C=O)c2c1C(=O)Oc1c(CO)c(O)c3c(c1O2)C(O)OC3=O (configuration not stated) | 53.3* | 1.0 | 7.5 | 58.1 | 103.1* | 40.4
Cc1ccc(-c2nc3cccnc3s2)cc1NC(=O)C1c2ccccc2Oc2ccccc21 | -315.0 | -1.0 | -12.6 | 78.1* | / | -23.6
COC(=O)[C@]1(C)N[C@H](c2ccc(SC3CCCCC3)c(OC)c2)[C@@H]2C(=O)N(C)C(=O)[C@@H]21 | / | / | / | / | -1.4 | /
Clc1cc(Cl)cc(C2=NCCC(c3ccccc3)O2)c1 (configuration not stated) | -0.6 | -2.0 | -2.2 | 17.2 | 7.2 | 8.1
CCCN1CCN(CC(=O)Nc2nncs2)CC1 | / | / | / | / | 1.1 | /
CCc1c(C)c(C#N)c2[nH]c3ccccc3n2c1=S | 18.0 | / | 33.3* | -14.8 | -7.1 | -3.4
CC(C)(C)OC(=O)N[C@@H](Cc1ccccc1)C(=O)N1CCC(C(=O)N[C@@H](Cc2c[nH]c3ccccc23)C(=O)O)CC1 | / | / | / | / | -6.4 | /
Cc1ccc(C(=O)N2CCC(C(=O)c3ccc(Cl)cc3)CC2)cc1 | / | / | / | / | 7.2 | /
CC(=O)N1CCc2cc(S(=O)(=O)CCC(=O)NCCc3ccccc3)ccc21 | / | / | / | / | -1.0 | /
CCCOc1ccc(C(=O)Nc2ccc(N(C)C)cc2)cc1 | 81.3* | 4.0 | -4.9 | -5.1 | 7.3 | -27.4
CCNc1sc(C(=O)c2cccs2)c(N)c1-c1nc2ccccc2s1 | 54.8* | 4.0 | -2.2 | 3.8 | 14.7 | -47.4
CCOC(=O)c1sc(NC(=O)Nc2ccc(Cl)cc2)cc1C | 100.0* | 2.0 | -0.6 | 10.8 | -5.0 | 7.2
Cc1cc(N2CCCCC2)nc(NCc2ccccc2)n1 | -10.1 | -2.0 | 67.0* | -3.5 | 8.5 | -6.0
C/C(=N\NC(=O)c1cc(-c2cccc([N+](=O)[O-])c2)n[nH]1)c1ccccc1O | 58.4* | 0.0 | 3.7 | 54.9 | 18.4 | 73.2*
CC(NC(=O)c1noc2c1CCCC2)c1ccccc1 (configuration not stated) | -7.0 | 0.0 | 2.1 | 6.3 | 1.4 | -7.0
Cc1cccc(NC2=NCC(=O)N2Cc2ccccc2)c1 | 35.4 | -4.0 | -4.7 | 29.9 | 1.3 | 14.0
CCOc1ccc(OCCN(C)Cc2ccccc2)cc1 | 10.0 | -5.0 | 4.0 | 40.5 | 10.0 | 58.9*
Cc1nc2c(-c3ccc(Cl)cc3)cnn2c(N)c1-c1ccc(F)cc1 | / | / | / | / | 2.7 | /
CCc1ccc(CNC(=O)C2CC(=O)N(C3CCCC3)C2)cc1 (configuration not stated) | / | / | / | / | -3.4 | /
COC(C[C@H](O)[C@@H](C)[C@H](O)COCc1ccccc1)OC | -2.1 | / | 4.2 | -3.0 | / | -20.3
Cc1cc(C)c2[nH]c(=O)c(=O)[nH]c2c1 | 9.1 | -1.0 | -2.5 | 6.1 | 1.8 | 2.7
Cc1ccc(C(=O)NC(C)C2CC3CCC2C3)c(C)c1 (configuration not stated) | / | / | / | / | 7.5 | /
CCc1nnc(NC(=O)CSc2ncnc3c2oc2ccccc23)s1 | -117.0 | -1.0 | -10.5 | 72.8* | -3.1 | -68.2
CC(C)CNC(=O)COC(=O)c1c2c(nc3ccccc13)/C(=C/c1cccs1)CC2 | 7.5 | -1.0 | 1.7 | 5.0 | -2.0 | -63.3
CCN1CC=C2C(C1)C(c1ccc(Cl)s1)C(C#N)=C(N)C2(C#N)C#N (configuration not stated) | 19.0 | 8.0 | 1.6 | 8.4 | 113.8* | -24.9
COC(=O)C1=C(O)/C(=C\c2ccc(CNS(=O)(=O)c3ccc(Cl)cc3)o2)N=C1C | 30.9 | -5.0 | -7.2 | -22.4 | 25.6 | -25.7

Screens: PubChem, several laboratories
